These results are taken from PubChem BioAssay (NCATS).

Inconclusive results are not listed. A call without a number means that no potency is given here. Activity calls are given as the source filed them. Calls follow the shape of the dose curve; as a rule, active = well fitted inhibition curve with a large enough effect; inconclusive = small, poorly fitted or top-dose-only effect, or effect the other way; inactive = flat fitted curve, though single readings scatter.
Potency is read from the fitted curve at half-maximal effect.

Chain of ATPase family AAA domain-containing protein 5 (Homo sapiens) (Q96QE3 whole entry, looked up, the tested form may be a part): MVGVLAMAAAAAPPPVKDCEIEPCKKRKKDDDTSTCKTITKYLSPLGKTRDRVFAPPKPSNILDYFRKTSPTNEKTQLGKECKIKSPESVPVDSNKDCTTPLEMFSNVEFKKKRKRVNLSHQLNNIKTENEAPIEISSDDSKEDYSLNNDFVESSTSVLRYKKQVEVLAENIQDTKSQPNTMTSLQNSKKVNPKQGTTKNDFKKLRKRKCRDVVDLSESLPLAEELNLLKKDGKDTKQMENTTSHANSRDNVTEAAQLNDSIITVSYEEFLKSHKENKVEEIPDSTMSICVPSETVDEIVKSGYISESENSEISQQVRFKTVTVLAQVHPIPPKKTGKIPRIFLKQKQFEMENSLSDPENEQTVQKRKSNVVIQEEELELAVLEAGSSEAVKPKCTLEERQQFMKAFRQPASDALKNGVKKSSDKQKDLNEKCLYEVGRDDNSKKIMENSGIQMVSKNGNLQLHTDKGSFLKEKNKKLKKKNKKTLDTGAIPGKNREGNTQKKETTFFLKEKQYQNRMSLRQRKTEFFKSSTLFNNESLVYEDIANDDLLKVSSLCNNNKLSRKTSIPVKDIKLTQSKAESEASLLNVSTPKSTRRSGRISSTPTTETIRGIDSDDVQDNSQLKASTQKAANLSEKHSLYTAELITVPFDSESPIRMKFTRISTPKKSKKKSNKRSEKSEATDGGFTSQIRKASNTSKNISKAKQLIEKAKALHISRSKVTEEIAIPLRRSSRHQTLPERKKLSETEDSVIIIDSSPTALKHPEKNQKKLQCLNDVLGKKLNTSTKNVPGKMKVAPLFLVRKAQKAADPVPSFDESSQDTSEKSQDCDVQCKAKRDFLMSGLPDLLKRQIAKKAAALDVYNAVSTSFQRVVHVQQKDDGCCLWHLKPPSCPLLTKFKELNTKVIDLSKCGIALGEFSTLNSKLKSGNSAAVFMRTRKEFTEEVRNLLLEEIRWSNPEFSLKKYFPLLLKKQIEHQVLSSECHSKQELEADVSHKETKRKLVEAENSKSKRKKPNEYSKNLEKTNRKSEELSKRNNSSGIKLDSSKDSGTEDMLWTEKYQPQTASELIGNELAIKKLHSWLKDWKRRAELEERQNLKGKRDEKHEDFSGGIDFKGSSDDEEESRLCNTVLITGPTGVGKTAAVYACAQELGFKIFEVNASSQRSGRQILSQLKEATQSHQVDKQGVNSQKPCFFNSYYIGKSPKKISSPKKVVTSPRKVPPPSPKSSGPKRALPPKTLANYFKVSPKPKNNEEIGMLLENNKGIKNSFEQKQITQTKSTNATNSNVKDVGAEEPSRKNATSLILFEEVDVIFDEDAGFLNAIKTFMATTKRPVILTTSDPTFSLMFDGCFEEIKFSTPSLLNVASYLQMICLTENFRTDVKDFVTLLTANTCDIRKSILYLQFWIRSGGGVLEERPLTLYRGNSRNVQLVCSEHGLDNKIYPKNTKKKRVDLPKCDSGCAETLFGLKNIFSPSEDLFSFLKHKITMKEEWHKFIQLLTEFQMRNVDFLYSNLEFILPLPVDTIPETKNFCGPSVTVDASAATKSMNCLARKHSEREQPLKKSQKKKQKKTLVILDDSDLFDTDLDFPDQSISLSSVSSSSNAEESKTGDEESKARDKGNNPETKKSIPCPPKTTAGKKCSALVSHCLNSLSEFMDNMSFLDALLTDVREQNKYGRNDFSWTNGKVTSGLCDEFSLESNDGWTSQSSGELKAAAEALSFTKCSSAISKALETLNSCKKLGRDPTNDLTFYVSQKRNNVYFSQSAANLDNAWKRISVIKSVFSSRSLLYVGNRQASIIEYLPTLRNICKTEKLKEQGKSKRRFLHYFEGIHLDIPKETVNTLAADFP

This assay has as its target ATPase family AAA domain-containing protein 5 (Homo sapiens) (UniProt Q96QE3). Put plainly: Validation screen for small molecules that inhibit ELG1-dependent DNA repair in human embryonic kidney (HEK293T) cells expressing luciferase-tagged ELG1 (AID 493107). Also: nearly all actives have a fitted effect of over 70% in size. As to conditions: HEK293T ELG1-luciferase level, luminescence, 5-fluorouridine co-treatment, 16 h; series mostly up to 46.1 µM. The text has this: NIH Molecular Libraries Probe Production Network [MLPCN]
NIH Chemical Genomics Center [NCGC]
Assay Provider: Kyungjae Myung, NHGRI, NIH
Keywords: MLPCN, qHTS, NCGC, genotoxicity, cancer
Cancer cells divide rapidly compared to normal cells in the body. During cell division, cancer cells need to duplicate their genome by DNA replication. The failure of genome duplication leads to cancer cells' death. Therefore, inhibitors of DNA replication could specifically kill cancer cells. Based on this concept, many chemotherapeutic agents were developed and have been used to treat cancer patients. However, there are a limited number of agents available in the clinical setting, and some of those that do exist have low efficacy and severe side effects. Therefore, if we can find the compounds that effectively block DNA replication either by directly damaging DNA or by inhibiting other cellular mechanisms, the options for cancer treatment will be broadened. With this in mind, we developed a quantitative high-throughput ELG1-luciferase reporter gene assay. Small molecules that specifically block ELG1 function in response to DNA damage can be identified by monitoring the suppression of luciferase activity. Since ELG1 defines a pathway for repairing DNA damage, agents blocking ELG1 function can be used to sensitize cancer cells to chemotherapeutic agents whose mechanism of action involves the induction of DNA damage.
For genotoxicity screening, 2,000 cells in 4 uL/well were dispensed into white, solid-bottom 1536-well plates using a solenoid-based dispenser. Following transfer of 1 uL 5-Fluorouridine and 23 nL compound or DMSO vehicle by a pin tool, the plates were incubated 16 hr at 37 °C and 5% CO2. 5 ul ONE-Glo (Promega) was then added to each plate and following a 30 min incubation at room temperature, luciferase activity was quantified on a ViewLux CCD-based plate reader.
Regarding `CC1CC2C3CCC4=CC(=O)C=C[C@]4(C)[C@@]3(F)[C@@H](O)C[C@]2(C)[C@@]1(O)C(=O)CO` (stereo partly drawn), the Potency entry is “inactive”.
Take `COc1cc2nc(N3CCCN(C)CC3)nc(NC3CCN(Cc4ccccc4)CC3)c2cc1OC`: the Potency is 25.9 µM (active).
In the case of `CC1=C(C(=O)O)N2C(=O)[C@@H](NC(=O)C(N)c3ccccc3)[C@H]2SC1` (stereo partly drawn), the Potency entry was “inactive”.
Then `CCN(CC)CCn1c(=O)c(Cc2ccc(OC)cc2)nc2ccccc21`, with “inactive”; and `Nc1nc(N)c2nc(CNc3ccc(C(=O)NC(CCC(=O)O)C(=O)O)cc3)cnc2n1` (stereo not drawn), with “inactive”; and `CCCCS(=N)(=O)CCC(N)C(=O)O` (stereo not drawn), with “inactive”.
For the compound `OCc1ccc(-c2nn(Cc3ccccc3)c3ccccc23)o1`, the Potency entry is “inactive”.
`Cc1ccc(S(=O)(=O)N[C@@H](Cc2ccccc2)C(=O)CCl)cc1`: the Potency was 14.6 µM (active).
In the case of `NC(=O)c1cccc(N)c1`, the Potency result is “inactive”.
Then `CCN(CC)CC#CCOC(=O)C(O)(c1ccccc1)C1CCCCC1` (stereo not drawn), with “inactive”; and `N[C@@H](Cc1ccc(O)c(O)c1)C(=O)O`, with “inactive”; and `CC(C)NCC(O)c1ccc(NS(C)(=O)=O)cc1` (stereo not drawn), with “inactive”.
For the compound `O=C(O)C1CCCN(CCC=C(c2ccccc2)c2ccccc2)C1` (stereo not drawn), the Potency result was “inactive”.
